Screening data (PubChem)
Shown are actives, neighbours in structure and some others; about 2.3% of the full set was active somewhere.
M1 PAM parental: nonselective activator or artifact in parental CHO-K1 calcium assay | ATP EC20, Fluo-8 calcium fluorescence; 0% at ATP EC20, 100% at ATP max | activation, % at 3 µM | 360,000 tested, 0.02% active | AID 602247;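 active means activation above the run cutoff, the mean activation of all test compounds plus 3 SD, cut at about 40% in these data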;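 further: peak over basal fluorescence ratio in a 140 s read after ATP addition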
CHRM1 antagonist: antagonists of human M1 muscarinic receptor; P11229; CHO-K1 hM1, Fluo-8 calcium fluorescence, ACh EC80 antagonist; inhibition, % at 3 µM; 360,000 tested, 1.3% active; AID 588852;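 active means percent inhibition above its own plate's cutoff, namely the mean of that plate's compound wells plus 3 SD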;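 further: peak over basal fluorescence ratio during 140 s after agonist addition; 0% = ACh EC80 plus DMSO and 100% = DMSO alone without agonist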
Target sequence (P11229 whole entry, looked up): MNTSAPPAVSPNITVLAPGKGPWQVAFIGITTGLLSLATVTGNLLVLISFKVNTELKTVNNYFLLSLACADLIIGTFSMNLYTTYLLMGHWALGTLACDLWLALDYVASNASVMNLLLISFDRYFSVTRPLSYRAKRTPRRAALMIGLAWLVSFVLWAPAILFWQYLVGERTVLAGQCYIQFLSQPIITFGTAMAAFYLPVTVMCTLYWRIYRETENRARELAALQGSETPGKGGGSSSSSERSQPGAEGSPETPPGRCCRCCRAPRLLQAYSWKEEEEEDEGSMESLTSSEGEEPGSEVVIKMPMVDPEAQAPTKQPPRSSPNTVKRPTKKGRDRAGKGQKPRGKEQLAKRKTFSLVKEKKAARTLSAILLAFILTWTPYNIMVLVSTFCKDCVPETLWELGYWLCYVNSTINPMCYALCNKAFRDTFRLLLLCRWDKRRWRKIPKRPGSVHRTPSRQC
CHRM1 PAM: positive allosteric modulators of human M1 muscarinic receptor; activation, % at 3 µM; P11229; AID 588819; CHO-K1 hM1, Fluo-8 calcium fluorescence, ACh EC20; 0% = ACh EC20, 100% = maximal ACh; 360,000 tested, 0.088% active; in the data active means activation above about 19%, passing the limit was not always enough
CHO-K1 Ca antag: M1 antagonist counterscreen hit in parental CHO-K1 cells | ATP-induced calcium, Fluo-8 fluorescence | inhibition, % at 3 µM | 360,000 tested, 0.6% active;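 active means inhibition above a per-plate cutoff, the plate's mean sample inhibition plus 3 SD, cut at about 24% in these data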;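 further: 0% = DMSO plus EC80 ATP and 100% = DMSO alone without ATP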
CHRM1 agonist: activates human CHRM1 receptor. P11229. CHO-K1 hM1, Fluo-8 calcium fluorescence, agonist mode; 0% DMSO, 100% acetylcholine EC100. activation, % at 3 µM. 360,000 tested, 0.33% active;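 active means activation above the run's mean compound activation plus 3 SD, cut at about 16% in these data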;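 further: peak over basal fluorescence ratio within a 140 s kinetic read after compound addition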
M1 ag parental: M1 agonist counterscreen hit in parental CHO-K1 cells; 360,000 tested, 0.48% active; Fluo-8 calcium fluorescence; scaled to maximal ATP response, vehicle zero; activation, % at 3 µM; AID 602248; in the data active means activation above about 15%;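 further: untransfected CHO-K1 host cells lacking M1 receptor as counterscreen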
* hit, by the source's call; ! = not confirmed by another sample.

SMILES	M1 PAM parental	CHRM1 antagonist	CHRM1 PAM	CHO-K1 Ca antag	CHRM1 agonist	M1 ag parental
CC1CC(C)CN(C(=O)/C(=C\c2ccccc2)c2ccccc2)C1 (stereo unspecified)	9.1	-5.8	3.8	-0.2	-9.5	0.1
FC(F)(F)c1nnc(Nc2ccc(Cl)cc2)s1	-0.1	6.0	-8.1	-2.5	3.0	11.3
COc1cc2c(cc1OC)C(c1ccccc1[N+](=O)[O-])N(C(C)=O)CC2 (stereo unspecified)	17.1	-16.3	11.8	-2.3	0.2	0.6
Fc1ccc(Nc2nnc(C(F)(F)F)s2)cc1Cl	-22.1	36.7*	-15.1	40.8*	0.1	14.6
C=CC(=O)Nc1ccc(N(C)c2ccnc(Nc3ccc(N4CCN(C)CC4)cc3)n2)cc1	16.8	55.5*	-31.6	-5.8	-10.7	-0.1
CCOC(=O)/C=C1\SCC(=O)N1CC(=O)NCCc1ccc(F)cc1	16.5	-2.7	9.8	0.2	-6.8	16.9*
CC1CCCCC12NC(=O)N(CC(=O)OCC(=O)Nc1ccc(F)cc1[N+](=O)[O-])C2=O (stereo unspecified)	-2.0	29.0*	-16.7	6.4	3.4	5.3
FC(F)Sc1ccc(NC(=S)NC2CCCCC2)cc1	4.0	17.6	-10.4	8.2	-0.9	12.0
COc1ccccc1/C=C/CN1CCCC(CCC(=O)NCc2ccc(F)c(F)c2)C1 (stereo unspecified)	16.6	1.7	-19.9	-8.2	-14.1	0.8
CCN(CC(=O)Nc1ccc(OC)cc1)C(=O)Cc1ccsc1	11.8	-25.4	27.2*	-17.3	1.3	-0.2
Cc1cccc2cc(CN(CCN3CCOCC3)C(=O)Nc3ccccc3F)c(=O)[nH]c12	-14.3	-7.6	0.7	30.0*	-4.3	0.7
Cn1c(=O)c2c(nc(NCc3ccco3)n2C/C=C/c2ccccc2)n(C)c1=O	14.9	31.8*	-10.1	-3.2	-0.3	2.0
c1ccc(CN2CCCC3(CCCN(Cc4nc(CC5CC5)no4)C3)C2)cc1 (stereo unspecified)	19.2	19.1	-13.4	-2.7	-7.6	-0.1
NC(=O)c1ccsc1NC(=O)COC(=O)/C=C/c1ccccc1[N+](=O)[O-]	0.6	23.3	-19.9	-0.9	4.8	18.0*
O=S(=O)(c1cc(F)ccc1F)N1CCN(c2ccccn2)CC1	11.6	-3.8	0.9	6.4	-7.3	0.7
Clc1ccc(CN2CCC(Cc3ccccc3)CC2)cc1	-5.5	44.8*	-27.8	3.5	-14.8	0.1
CCN(CC)S(=O)(=O)c1ccc(Oc2ccccc2)c(N)c1	9.3	-2.4	7.6	-9.4	-1.4	4.8
O=c1oc2ccccc2c(Nc2ccc(F)cc2)c1[N+](=O)[O-]	14.6	-16.8	9.6	-8.6	-0.1	18.5*
COC(=O)c1cc2ccsc2n1Cc1cc(=O)n2ccccc2n1	-3.0	77.2*	-36.6	-3.0	-11.8	0.6
Cc1ccc(S(=O)(=O)N2CCCCC2)cc1NC(=O)CSc1nnc(C2CC2)n1C	-8.8	-4.4	-3.6	-10.4	-3.1	0.4
CCN1CCN(Cc2ccc(NC(=O)c3ccc(C)c(NC(=O)c4c[nH]c5cc(C(F)(F)F)ccc5c4=O)c3)cc2C(F)(F)F)CC1	-15.8	-8.0	4.0	25.5*!	-1.2	0.1
CCN(CC)CCNC(=O)c1ccc(NC(=O)c2ccc3c(c2)CCC3)cc1	15.6	14.2	-11.1	-15.6	-9.5	2.4
COc1ccc(CCNC(=S)NC(=O)c2cccc([N+](=O)[O-])c2)cc1OC	7.2	-13.3	4.9	-11.4	-2.5	1.2
O=S1(=O)CC(N2CCN(CC3CC3)CC2)CN1C1CCCC1 (stereo unspecified)	1.2	11.4	-1.0	26.1*	-3.8	0.0
COc1ccc(CCC(=O)N/N=C/c2ccc3c(c2)OCO3)cc1	-15.1	12.8	-3.9	10.3	-3.5	3.2
SMILES	M1 PAM parental	CHRM1 antagonist	CHRM1 PAM	CHO-K1 Ca antag	CHRM1 agonist	M1 ag parental
Cc1ccccc1Nc1ccc([N+](=O)[O-])cn1	-11.8	-7.2	11.0	15.4	-4.2	0.6
Cn1c(-c2ccc(F)cc2)cnc1NCc1cccc([N+](=O)[O-])c1	11.5	20.8	-19.3	0.5	-10.8	0.9
Cc1c(Cl)c([N+](=O)[O-])nn1CC(=O)Nc1c(C)n(C)n(-c2ccccc2)c1=O	11.4	27.7*	-12.2	-1.9	-5.6	1.6
CCOC(=O)c1ccc(S(=O)(=O)n2c(=O)oc3ccccc32)cc1	-24.2	31.2*	-23.2	18.4	-0.2	13.2
CSc1ccc2c(c1)C(N1CCN(C)CC1)Cc1ccccc1S2 (stereo unspecified)	-0.3	79.4*	-21.9	10.5	-0.9	15.2*!
O=C(c1ccc(=O)n(Cc2ccccc2)n1)N1CCN(C/C=C/c2ccccc2)CC1	3.6	41.3*	-18.6	-2.7	-0.3	3.6
COc1ccccc1CNc1ncc(-c2ccccc2)n1C	11.8	22.6	-20.4	1.9	-10.4	0.8
CN1CCN(C(=O)/C(C#N)=C/c2ccc(F)cc2)CC1	-9.5	-6.2	3.3	-2.9	-2.1	0.1
CC(C)C(=O)NNC(=O)c1cc2sccc2s1	18.4	-8.2	4.4	-4.1	-2.9	1.1
CCCCCCCCCCCCN1[C@@H](CC(=O)OC)c2cc(F)ccc2S1(=O)=O	10.9	-23.1	31.6*	-17.4	2.5	0.2
COc1cccc(CN2CCC2(C)C(=O)Nc2cccc3cccnc23)c1F (stereo unspecified)	10.3	-8.3	9.5	-9.4	-1.0	-0.7
Cc1ccc(-n2nnc(-c3ccnc4ccccc34)n2)cc1	20.4	-17.6	8.7	-7.3	-3.7	3.3
COc1ccccc1C(CNC(=O)c1ccc(C)c(S(=O)(=O)N2CCCCC2)c1)N1CCCC1 (stereo unspecified)	-14.4	19.9	-10.7	-4.3	-6.9	-0.6
COc1ccc(NC(=O)Nc2ccc3c(c2)N(C)C(=O)CS3)cc1OC	-6.0	-8.1	-3.9	-6.3	1.6	4.3
COc1cc2c(cc1NC(=O)C(C)OC(=O)C1CC(=O)N(Cc3ccco3)C1)oc1ccccc12 (stereo unspecified)	-5.6	0.4	0.9	28.5*	-2.4	-0.1
O=C(NCc1ccco1)C(=O)NCC1OCCN1S(=O)(=O)c1cc(F)ccc1F (stereo unspecified)	-0.4	-1.6	1.4	-10.7	16.3*	0.7
CSc1ccccc1NC(=O)c1ccccc1C	18.0	-12.3	11.6	-14.0	-3.0	-0.5
COc1cc(CN2C[C@@H](CO)O[C@@H](n3cnc4c(Nc5ccccc5)ncnc43)C2)cc(OC)c1OC	-15.4	32.9	-20.0	33.4*	-0.5	5.4
CCOC(=O)N1CCC(NC(=O)c2cc(S(=O)(=O)N3CCCC3)cn2C)CC1	-8.2	1.6	2.3	25.9*	-0.8	0.0
NS(=O)(=O)c1ccc(NC(=O)COC(=O)CCNC(=O)NC23CC4CC(CC(C4)C2)C3)cc1	15.6	-2.2	7.5	-9.1	-4.1	0.0
